Source: PubChem
Nrf2 block: Nrf2 pathway inhibition; A549 ARE-Fluc reporter, luciferase luminescence, 18-24 h; Potency, µM (doses to about 46 µM), without a hit: at the top dose activity change, negative = inhibition, hits mostly inhibitors; 2.1% of 360,000 active; AID 504444; further: potency means the concentration at half of the fitted maximal effect; on the % scale 0 is the no-effect control and ±100 the full control effect; nearly all actives have a fitted effect of over 60% in size
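A549 ARE_Fluc cells (5000/well, 5% FBS OPTI-MEM) pre-incubated 2 h, then treated with compounds 18-24 h at 37C/5% CO2 in concentration-response. CellTiter-Fluor viability read first; BugLite luciferase luminescence after 15 min at room temperature gives Nrf2 activity.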
BRCA1 expr up: increases BRCA1 expression; 1.1% of 380,000 active; MCF7-BRCA1-FFLuc reporter, luminescence, 48 h; response scale: scaled: vehicle 0%, 10 µM genistein 100%; AID 624202; Potency, µM (titrated, usually from 46.1 µM), without a hit: top-dose activation, actives largely listed as activators; further: potency means the concentration at half of the fitted maximal effect; nearly all actives have a fitted effect of over 80% in size
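48 h compound treatment of MCF7-BRCA1-FFLuc cells (phenol-red free MEM, 37 °C), then 15 min with luciferase substrate and luminescence imaging.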
Nrf2 activator: activates Nrf2 signaling. AREc32 ARE-luciferase reporter (MCF7-derived line), luminescence, 24 h. Potency, µM (titrated, usually from 46.1 µM), inactives show at the highest dose activation, actives largely listed as activators. 0.31% of 410,000 active. AID 624171; further: potency means the concentration at half of the fitted maximal effect; % of control where 0% means no effect; nearly all actives have a fitted effect of over 65% in size
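Nrf2 activation is followed as ARE-luciferase induction in the AREc32 line after one day of compound treatment; luminescence is read with Steady-Glo.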
p53 reactivation: mutant p53 re-activation in reporter cells; Potency, µM (titrated, usually from 92.2 µM), for the others: at the highest dose activity change, positive = activation, hits mostly activators; H1299 p53-A138V BP100-luciferase reporter, luminescence, 24 h; AID 504706; 0.063% of 320,000 active; further: potency means the concentration at half of the fitted maximal effect; % of control where 0% means no effect; nearly all actives have a fitted effect of over 45% in size
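H1299 (p53-null), stable ts p53-A138V + BP100-Luc; 1000 cells/well, Opti-MEM/10% FBS; cpd 4 pt, 1:5; 24 h, 37 deg C, 5% CO2; detection reagent 10 min RT; luminescence.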
A549 tox: counter-screen for Nrf2 inhibitors: cytotoxicity in A549 cells; 0.16% of 390,000 active; Potency, µM (highest dose often 46 µM), inactives show at the top dose activity change, negative = cytotoxicity, most hits filed as inhibitors; A549 ARE-Fluc cells, CellTiter-Fluor viability, 18-24 h; AID 504648; further: potency means the concentration at half of the fitted maximal effect; on the % scale 0 is the no-effect control and ±100 the full control effect
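A549 ARE-Fluc cells in 5% FBS OPTI-MEM, 5000 cells/well, rested 2 h then exposed to compounds in concentration-response for 18-24 h at 37 °C. Viability by CellTiter-Fluor fluorescence (Ex 405/Em 525) after 30 min; luciferase luminescence (BugLite, 15 min, RT) read afterwards.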
IL-2 act: IL-2 activation; IL-2 activation reporter assay, cell-based qHTS; stimulated with anti-CD3/CD4/CD28 beads; in transgenic mouse T cells; activation, % (series mostly up to about 46 µM); 0.065% of 360,000 active; AID 652025; in the data active means activation above about 50%; inconclusive means mostly about 30% to 49%; further: 0% is about no effect
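Screening format: compound pinned onto unstimulated transgenic mouse T cells, 60 min incubation, then anti-CD3/anti-CD4/anti-CD28 bead stimulation for 18 hours at 37 degrees C, followed by EGFP and DsRed detection.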
Active calls of the source: *; [ ] = remark or other dose. An excerpt weighted towards active compounds, which were near 3.2% of everything screened. Unless noted, the call rests on the fitted dose curve; in most records, active means well fitted curve in the direction sought with a large enough effect; inconclusive means small, poorly fitted or top-dose-only effect, or another doubt; inactive means no such curve, though single readings can be large; an effect the other way counts as inactive or inconclusive.

`O=c1oc2cc(O)ccc2cc1-c1ccccc1` gave Nrf2 block inconclusive, BRCA1 expr up 10µM*, Nrf2 activator 7.3%, p53 reactivation inconclusive, A549 tox 0.5% and IL-2 act 0.9.
COc1ccc(OCCSc2nc3ccccc3c(=O)[nH]2)cc1 was read as Nrf2 block 4.11µM*, BRCA1 expr up 20.7%, Nrf2 activator 2.8%, p53 reactivation 3.3%, A549 tox -9.0% and IL-2 act -1.4.
Screening O=C(Nc1ccc2oc(=O)ccc2c1)c1ccc(-c2cccc(Cl)c2)o1 returned Nrf2 block 18.4µM*, BRCA1 expr up 4.4%, Nrf2 activator 0.0%, p53 reactivation -5.1%, A549 tox -8.9% and IL-2 act 0.3.
For O=C(Cn1c(=O)n(Cc2nc(-c3ccccc3)no2)c(=O)c2ccccc21)Nc1cccc(Cl)c1 the results were Nrf2 block -13.7%, Nrf2 activator -0.6% and A549 tox -11.4%.
Screening Cn1c(N2CCOCC2)c(/C=N/O)c2ccccc21 returned Nrf2 block inconclusive, BRCA1 expr up -14.0%, Nrf2 activator 2.8%, p53 reactivation 11.1%, A549 tox 3.0% and IL-2 act -0.7.
Screening Cc1ccc(NC(=O)CC2CCCC2)c(Br)c1 returned Nrf2 block inconclusive, BRCA1 expr up 12.6µM*, Nrf2 activator 4.9%, p53 reactivation inconclusive, A549 tox 15.8% and IL-2 act 0.1.
Screening COc1cc(OC)c(OC)cc1CN1CCc2nc(Nc3ccc4c(c3)OCCO4)ncc2C1 returned Nrf2 activator 1.0% and A549 tox 0.2%.
`O=C(CNC(=O)c1cccc2ccccc12)OC(C(=O)Nc1cc(C(F)(F)F)ccc1Cl)c1ccccc1` (configuration not stated) gave Nrf2 block 11.6% and A549 tox 7.4%.
`COc1ccccc1C(=O)Nc1ccc2c(c1)nc(CCNC(=O)c1ccccc1)n2C` gave Nrf2 block inconclusive, BRCA1 expr up 2.8%, Nrf2 activator -0.1%, p53 reactivation -4.0%, A549 tox -5.2% and IL-2 act 1.7.
For CCCCNc1c(-c2ccc(OC)c(Sc3ccc(OC)cc3)c2)nc2cnccn12 the results were Nrf2 block inconclusive, BRCA1 expr up -68.5%, Nrf2 activator -0.5%, p53 reactivation -8.2%, A549 tox -5.3% and IL-2 act -0.5.
For Cn1c(N2CCOCC2)c(/C=N/OC(=O)c2ccc(F)cc2)c2ccccc21 the results were Nrf2 block 0.651µM*, BRCA1 expr up -74.5%, Nrf2 activator -0.4%, p53 reactivation -5.0%, A549 tox -5.0% and IL-2 act -1.6.
For COc1ccccc1NC(C)C(=O)c1c[nH]c2ccccc12 (configuration not stated) the results were BRCA1 expr up 12.6µM*.
Screening Cc1cccc(CN2CC34CCC(CC3S2(=O)=O)O4)c1 (configuration not stated) returned Nrf2 block -6.4% and A549 tox -0.9%.
`COc1ccc(C(=O)c2cn(Cc3ccc(C)cc3)c3cc4c(cc3c2=O)OCO4)cc1` gave Nrf2 block -5.9%, Nrf2 activator 3.3% and A549 tox inconclusive.
Screening COc1cc2c(NC3CCN(C)CC3)nc(N3CCCCC3)nc2cc1OCCOCCN1CCCC1 returned BRCA1 expr up -12.7%.
Screening Cn1c(=O)c2c(nc(N/N=C/c3ccc(OC(=O)c4ccco4)cc3)n2Cc2ccccc2)n(C)c1=O returned Nrf2 block 16.4µM*, BRCA1 expr up -54.4%, Nrf2 activator 3.6%, p53 reactivation -2.8%, A549 tox -19.7% and IL-2 act 5.3.
Screening CNc1ccc(/C=C(\C#N)C(=O)Nc2ccccn2)cc1[N+](=O)[O-] returned Nrf2 block -18.7%, BRCA1 expr up 11.7%, Nrf2 activator 2.4%, p53 reactivation 19.8%, A549 tox -9.8% and IL-2 act 86.6*.
CN(C)c1ncnc2c1ncn2-c1ccccc1 was read as Nrf2 block 24.7%, BRCA1 expr up 11.2µM*, Nrf2 activator 3.6%, A549 tox 5.4% and IL-2 act -2.8.
For Fc1ccc(CNc2nc(-c3ccc(Cl)cc3)cc(C(F)(F)F)n2)cc1 the results were Nrf2 block -5.9%[9.27 µM], BRCA1 expr up -5.4%, Nrf2 activator -0.7% and A549 tox -25.1%.
`COc1ccc(NS(=O)(=O)c2ccc(N3CCOCC3)c(NC(=O)c3cccc(F)c3)c2)cc1` gave Nrf2 block inconclusive, BRCA1 expr up -60.5%, Nrf2 activator 0.3%, p53 reactivation -9.5%, A549 tox -5.6% and IL-2 act -3.2.
For CCc1nnc(NC(=O)c2ccc3c(c2)C(=O)N(C(C)(C)C)C3=O)s1 the results were Nrf2 block inconclusive, BRCA1 expr up 14.1µM*, Nrf2 activator 0.4%, p53 reactivation inconclusive, A549 tox -17.0% and IL-2 act 3.0.
Screening COc1ccc(N=Nc2ccc(O)c3ncccc23)cc1 returned Nrf2 block 11.6µM*, BRCA1 expr up -65.2%, Nrf2 activator inconclusive, p53 reactivation 20.3%, A549 tox inconclusive and IL-2 act -0.6.
C/C(=N/NC(=O)c1cccs1)c1cccs1 was read as Nrf2 block inconclusive, BRCA1 expr up 3.55µM*, Nrf2 activator 13.8%, p53 reactivation 13.0%, A549 tox -2.0% and IL-2 act 7.2.
`N#Cc1ccc(-c2csc(NNC(=O)c3ccccc3)n2)cc1` gave Nrf2 block 23.1µM*, BRCA1 expr up -74.3%, Nrf2 activator -1.1%, p53 reactivation 12.2%, A549 tox -13.8% and IL-2 act -1.2.
For O=c1oc2ccccc2nc1/C=C(\O)c1ccc(Br)cc1 the results were Nrf2 block inconclusive, BRCA1 expr up -52.4%, Nrf2 activator inconclusive, p53 reactivation 10.4%, A549 tox -15.1% and IL-2 act -0.8.
`CC1=C(C(=O)OCc2ccc(C)cc2)C(c2ccccc2C(F)(F)F)CC(=O)N1` (configuration not stated) gave Nrf2 block -5.5%, BRCA1 expr up -16.3%, Nrf2 activator 0.3% and A549 tox 13.6%.
Screening Cc1ccc(NC(=O)c2ccccc2NS(=O)(=O)c2ccc(F)cc2)cc1S(=O)(=O)N1CCCCC1 returned Nrf2 block 23.1µM*, BRCA1 expr up -80.3%, Nrf2 activator 2.4%, p53 reactivation -8.4%, A549 tox inconclusive and IL-2 act -4.6.
COCCNC(=O)c1ccc(-n2c(-c3ccccc3)cc3c2CCCCC3)cc1 was read as Nrf2 block inconclusive, Nrf2 activator 15.8µM* and A549 tox -8.8%.
COc1ccc(C(=O)Nc2ccc3ccccc3c2)cc1OC was read as Nrf2 block 2.0%, BRCA1 expr up 5.62µM*, Nrf2 activator 4.4%, A549 tox -10.6% and IL-2 act -0.7.
